Results as given in the supplement of paper PMC10849652.
About 7,900 targets were measured; listed, in parts, are those with a hit and a random draw of the rest. About 0.6% of all pairs of compound and target were hits. A number with no mark means an inactive call.

Columns and labels:
Experiment in all cases: log2 fold change, soluble protein after heating vs DMSO (PISA); higher = thermal stabilisation; K562 cells, 10 uM, 30 min; active = over 0.2 and 3.5 SD of the protein, either way, in both replicates (recomputed)
[1] = compound: CC1=C(C=C(C=C1)NC(=O)C2=CC(=CC=C2)C(C)(C)C#N)NC3=CC4=C(C=C3)N=CN(C4=O)C
Outline: (§1)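 K562 cells at 2×10^6 cells/mL were treated with 10 μM compound for 30 min. Aliquots were heated for 3 min across 48°C-58°C, pooled, and extracted in PBS with 0.5% NP-40 at 4°C; soluble protein was the supernatant after 21,000xg for 90 min. Soluble protein was quantified by TMTpro 16plex LC-MS/MS with channel sums equalised, and reported as log2 fold change in thermal stability against DMSO controls, with values from duplicates.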

[2] = compound: CC1=C(C=C(C=C1)NC(=O)C2=CC(=CC=C2)N(C)C)NC(=O)C3=CC=C(C=C3)O
Outline: as §1

[3] = compound: CC1=CC=C(C=C1)SC2=C3C=C(SC3=CN=C2)C(=O)N
Outline: as §1

[4] = compound: CC1=NC(=CC=C1)C2=C(N=C(N2)C(C)(C)C)C3=CC4=NC=CN=C4C=C3
Outline: as §1

Nexturastat A = compound: CCCCN(Cc1ccc(C(=O)NO)cc1)C(=O)Nc1ccccc1 [Nexturastat A]
Outline: as §1

vemurafenib = compound: CCCS(=O)(=O)Nc1ccc(F)c(C(=O)c2c[nH]c3ncc(-c4ccc(Cl)cc4)cc23)c1F [vemurafenib]
Outline: as §1

[5] = compound: CCCS(=O)(=O)Nc1ccc(F)c(C(=O)c2c[nH]c3ncc(Cl)cc23)c1F
Outline: as §1

[6] = compound: CCCc1cc(C)[nH]c(=O)c1CNC(=O)c1cc(-c2ccnc(N3CCN(C)CC3)c2)cc2c1cnn2C(C)C
Outline: as §1

givinostat = compound: CCN(CC)Cc1ccc2cc(COC(=O)Nc3ccc(C(=O)NO)cc3)ccc2c1 [givinostat]
Outline: as §1

barasertib = compound: CCN(CCCOc1ccc2c(Nc3cc(CC(=O)Nc4cccc(F)c4)[nH]n3)ncnc2c1)CCOP(=O)(O)O [barasertib]
Outline: as §1

[7] = compound: CC[C@@H]1C(=O)N(C)c2cnc(Nc3ccc(C(=O)NC4CCN(C)CC4)cc3OC)nc2N1C1CCCC1
Outline: as §1

volasertib = compound: CC[C@@H]1C(=O)N(C)c2cnc(Nc3ccc(C(=O)N[C@H]4CC[C@H](N5CCN(CC6CC6)CC5)CC4)cc3OC)nc2N1C(C)C [volasertib]
Outline: as §1

[8] = compound: CC[C@H](C)N1C=C(C2=C(C=C(C=C21)C3=CN=C(C=C3)N4CCNCC4)C(=O)NCC5=C(C=C(NC5=O)C)C)C
Outline: as §1

epoxomicin = compound: CC[C@H](C)[C@@H](C(=O)N[C@@H]([C@@H](C)O)C(=O)N[C@@H](CC(C)C)C(=O)[C@]1(CO1)C)NC(=O)[C@H]([C@@H](C)CC)N(C)C(=O)C [epoxomicin]
Outline: as §1

[9] = compound: CCn1c(C(=O)N(C2CC2)C2CC2)cc2c3c(ncn3C)c(Nc3cc(C)n(C)n3)nc21
Outline: as §1

[10] = compound: CCn1cc(-c2ccnc3[nH]c(-c4cccc(CN(C)C)c4)cc23)c(-c2ccc(NC(=O)N(C)C)cc2)n1
Outline: as §1

[11] = compound: CN(C)CC(=O)Nc1ccc2[nH]c(=O)c3ccccc3c2c1
Outline: as §1

rosiglitazone = compound: CN(CCOC1=CC=C(C=C1)C[C@H]2C(=O)NC(=O)S2)C3=CC=CC=N3 (racemic) [rosiglitazone]
Outline: as §1

[12] = compound: CN1C2=C(C3=C1C(=O)N(N=C3)CC4=CC(=CC=C4)N)SC(=C2)S(=O)C
Outline: as §1

[13] = compound: CN1CCC(CNc2ccc3ncc(-c4cccc(OC(F)(F)F)c4)n3n2)CC1
Outline: as §1

UniProt P35520, sequence (P35520 whole entry, looked up): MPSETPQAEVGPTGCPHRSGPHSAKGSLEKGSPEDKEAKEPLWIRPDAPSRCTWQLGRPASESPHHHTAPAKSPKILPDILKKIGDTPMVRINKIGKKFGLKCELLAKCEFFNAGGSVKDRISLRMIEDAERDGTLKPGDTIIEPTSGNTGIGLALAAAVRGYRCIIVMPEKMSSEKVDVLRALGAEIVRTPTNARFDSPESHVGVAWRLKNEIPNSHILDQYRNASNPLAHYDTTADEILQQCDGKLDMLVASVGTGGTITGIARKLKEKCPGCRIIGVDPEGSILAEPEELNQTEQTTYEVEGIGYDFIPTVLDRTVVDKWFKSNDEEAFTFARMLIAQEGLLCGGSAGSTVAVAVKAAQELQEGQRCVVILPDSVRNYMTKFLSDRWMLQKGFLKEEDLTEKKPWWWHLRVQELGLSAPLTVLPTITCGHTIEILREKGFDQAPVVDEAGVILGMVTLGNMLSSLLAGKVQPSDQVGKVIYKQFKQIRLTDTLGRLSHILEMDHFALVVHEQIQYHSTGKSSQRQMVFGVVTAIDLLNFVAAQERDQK
UniProt Q96JB5, sequence (Q96JB5 whole entry, looked up): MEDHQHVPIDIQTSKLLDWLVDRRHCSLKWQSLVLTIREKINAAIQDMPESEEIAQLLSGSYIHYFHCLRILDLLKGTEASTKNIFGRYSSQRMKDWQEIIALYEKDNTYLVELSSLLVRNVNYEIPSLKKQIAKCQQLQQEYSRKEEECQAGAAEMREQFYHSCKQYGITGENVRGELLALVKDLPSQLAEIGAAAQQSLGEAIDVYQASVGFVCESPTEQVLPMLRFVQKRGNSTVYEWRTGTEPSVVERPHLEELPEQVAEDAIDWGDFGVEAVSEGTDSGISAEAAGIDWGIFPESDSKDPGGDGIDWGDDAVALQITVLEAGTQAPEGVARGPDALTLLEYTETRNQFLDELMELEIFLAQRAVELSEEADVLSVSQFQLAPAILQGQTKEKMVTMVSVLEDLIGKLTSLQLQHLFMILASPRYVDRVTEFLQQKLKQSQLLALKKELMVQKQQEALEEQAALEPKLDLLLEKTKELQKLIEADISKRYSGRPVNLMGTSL
UniProt Q8IX12, sequence (Q8IX12 whole entry, looked up): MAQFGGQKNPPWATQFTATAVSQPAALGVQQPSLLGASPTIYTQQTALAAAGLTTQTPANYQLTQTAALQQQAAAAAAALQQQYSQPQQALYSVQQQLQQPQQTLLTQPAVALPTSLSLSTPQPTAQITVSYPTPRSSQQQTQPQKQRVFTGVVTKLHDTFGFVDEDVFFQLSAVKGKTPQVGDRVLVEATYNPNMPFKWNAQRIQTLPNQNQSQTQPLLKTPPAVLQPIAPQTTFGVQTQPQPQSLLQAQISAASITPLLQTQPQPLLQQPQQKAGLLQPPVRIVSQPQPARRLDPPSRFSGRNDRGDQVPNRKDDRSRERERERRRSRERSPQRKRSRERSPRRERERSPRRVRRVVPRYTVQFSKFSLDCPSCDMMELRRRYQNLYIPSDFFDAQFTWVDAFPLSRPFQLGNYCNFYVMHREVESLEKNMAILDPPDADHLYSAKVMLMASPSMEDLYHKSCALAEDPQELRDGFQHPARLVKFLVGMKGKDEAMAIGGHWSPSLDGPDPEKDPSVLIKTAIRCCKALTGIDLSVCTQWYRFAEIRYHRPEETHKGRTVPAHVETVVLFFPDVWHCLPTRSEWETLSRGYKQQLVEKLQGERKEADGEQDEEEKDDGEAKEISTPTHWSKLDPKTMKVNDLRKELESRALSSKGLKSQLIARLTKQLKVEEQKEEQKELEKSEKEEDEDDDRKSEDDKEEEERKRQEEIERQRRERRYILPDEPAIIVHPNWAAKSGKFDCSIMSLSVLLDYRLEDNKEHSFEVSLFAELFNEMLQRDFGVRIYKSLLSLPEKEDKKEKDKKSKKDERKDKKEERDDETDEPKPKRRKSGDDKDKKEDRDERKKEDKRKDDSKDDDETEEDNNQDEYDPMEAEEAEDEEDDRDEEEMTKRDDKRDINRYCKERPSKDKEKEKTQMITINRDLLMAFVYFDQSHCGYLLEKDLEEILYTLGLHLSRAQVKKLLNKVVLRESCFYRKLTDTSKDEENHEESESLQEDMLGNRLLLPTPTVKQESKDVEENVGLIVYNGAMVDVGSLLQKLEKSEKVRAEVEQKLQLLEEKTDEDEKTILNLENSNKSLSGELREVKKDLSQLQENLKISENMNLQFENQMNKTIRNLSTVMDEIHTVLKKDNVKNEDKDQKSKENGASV
UniProt Q9UIV1, sequence (Q9UIV1 whole entry, looked up): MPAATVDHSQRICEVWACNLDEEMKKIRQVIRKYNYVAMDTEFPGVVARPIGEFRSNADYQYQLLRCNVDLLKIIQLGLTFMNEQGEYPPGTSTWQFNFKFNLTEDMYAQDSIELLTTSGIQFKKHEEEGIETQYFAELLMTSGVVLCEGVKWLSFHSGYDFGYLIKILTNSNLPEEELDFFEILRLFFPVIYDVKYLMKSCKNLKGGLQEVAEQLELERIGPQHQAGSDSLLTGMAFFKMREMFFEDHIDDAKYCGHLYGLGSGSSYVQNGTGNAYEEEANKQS
UniProt Q14790, sequence (Q14790 whole entry, looked up): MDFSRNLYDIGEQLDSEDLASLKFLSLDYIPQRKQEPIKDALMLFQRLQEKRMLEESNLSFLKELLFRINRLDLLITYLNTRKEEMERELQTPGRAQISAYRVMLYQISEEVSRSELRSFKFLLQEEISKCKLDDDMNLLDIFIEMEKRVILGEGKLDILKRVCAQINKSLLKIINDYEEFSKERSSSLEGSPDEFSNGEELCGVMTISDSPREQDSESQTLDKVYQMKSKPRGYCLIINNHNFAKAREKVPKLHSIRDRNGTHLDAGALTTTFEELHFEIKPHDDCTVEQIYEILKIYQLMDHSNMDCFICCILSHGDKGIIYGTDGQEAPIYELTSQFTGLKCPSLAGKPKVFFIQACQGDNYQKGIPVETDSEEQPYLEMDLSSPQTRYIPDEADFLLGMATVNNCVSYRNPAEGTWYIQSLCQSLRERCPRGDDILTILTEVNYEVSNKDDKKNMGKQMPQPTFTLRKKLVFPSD
UniProt O75976, sequence (O75976 whole entry, looked up): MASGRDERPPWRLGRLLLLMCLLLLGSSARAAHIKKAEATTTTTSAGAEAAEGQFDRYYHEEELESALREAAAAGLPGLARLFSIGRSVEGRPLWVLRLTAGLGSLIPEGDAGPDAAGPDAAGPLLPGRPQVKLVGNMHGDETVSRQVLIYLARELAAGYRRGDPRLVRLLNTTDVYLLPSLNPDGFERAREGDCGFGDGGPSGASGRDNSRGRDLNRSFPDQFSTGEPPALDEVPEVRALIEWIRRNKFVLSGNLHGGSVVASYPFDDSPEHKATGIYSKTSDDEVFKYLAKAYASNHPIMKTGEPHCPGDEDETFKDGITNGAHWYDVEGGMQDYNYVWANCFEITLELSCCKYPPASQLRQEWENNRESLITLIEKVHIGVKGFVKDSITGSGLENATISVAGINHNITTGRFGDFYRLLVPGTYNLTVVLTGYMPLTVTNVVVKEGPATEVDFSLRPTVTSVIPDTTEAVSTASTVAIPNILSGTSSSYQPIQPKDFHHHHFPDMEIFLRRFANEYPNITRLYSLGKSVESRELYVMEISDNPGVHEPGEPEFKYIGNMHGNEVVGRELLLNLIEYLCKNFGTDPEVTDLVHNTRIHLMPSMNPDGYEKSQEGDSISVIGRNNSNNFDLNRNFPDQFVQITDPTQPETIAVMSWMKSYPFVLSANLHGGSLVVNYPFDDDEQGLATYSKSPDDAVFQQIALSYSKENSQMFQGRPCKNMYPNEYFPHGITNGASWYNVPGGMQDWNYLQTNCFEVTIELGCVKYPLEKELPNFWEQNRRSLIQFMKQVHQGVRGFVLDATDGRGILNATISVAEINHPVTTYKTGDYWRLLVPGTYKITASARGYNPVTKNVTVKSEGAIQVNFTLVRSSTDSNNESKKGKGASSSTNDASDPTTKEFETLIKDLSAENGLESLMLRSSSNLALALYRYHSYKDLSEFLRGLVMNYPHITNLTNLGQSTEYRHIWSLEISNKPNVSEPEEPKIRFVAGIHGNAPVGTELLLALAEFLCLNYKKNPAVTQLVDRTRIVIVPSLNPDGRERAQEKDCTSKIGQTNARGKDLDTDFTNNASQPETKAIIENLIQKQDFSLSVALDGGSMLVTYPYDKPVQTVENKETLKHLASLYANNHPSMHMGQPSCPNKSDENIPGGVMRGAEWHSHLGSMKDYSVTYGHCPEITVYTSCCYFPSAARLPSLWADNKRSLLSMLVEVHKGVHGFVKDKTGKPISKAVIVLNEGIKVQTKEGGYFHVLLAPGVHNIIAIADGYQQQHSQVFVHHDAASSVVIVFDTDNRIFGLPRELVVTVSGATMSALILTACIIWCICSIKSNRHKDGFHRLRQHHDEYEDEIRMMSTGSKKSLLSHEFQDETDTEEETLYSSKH

Target	log2 fold change [1]	log2 fold change [2]	log2 fold change [3]	log2 fold change [4]	log2 fold change (Nexturastat A)	log2 fold change (vemurafenib)	log2 fold change [5]	log2 fold change [6]	log2 fold change (givinostat)	log2 fold change (barasertib)	log2 fold change [7]	log2 fold change (volasertib)	log2 fold change [8]	log2 fold change (epoxomicin)	log2 fold change [9]	log2 fold change [10]	log2 fold change [11]	log2 fold change (rosiglitazone)	log2 fold change [12]	log2 fold change [13]
CHCHD1 (UniProt Q96BP2)	-0.02	-0.119	0.279	0.008	0.141	-0.044	0.024	-0.747	0.013	-0.105	-0.054	-0.32	-0.001	-0.026	-0.028	-0.009	0.02	0.035	0.033	-0.191
CASP8 isoform 9 (UniProt Q14790)	-0.054	-0.092	0.017	-0.049	0.064	0	0.177	0.114	0.115	0	0.025	-0.489 (active)	0.065	0.052	0.025	-0.019	0	-0.034	-0.026	-0.082
CLUH, A0A494C0R8	0.008	-0.077	-0.02	0.124	0.068	-0.121	-0.072	0.016	0.092	-0.043	0.183	0.42	0.006	-0.017	0.066	0.078	0.116	0.068	0.101	0.203
CNOT7 (UniProt Q9UIV1)	0.046	-0.043	0.075	0.014	0.048	-0.068	0.053	-0.011	-0.026	0.004	-0.086	-0.305 (active)	-0.049	-0.053	-0.16	-0.052	-0.121	-0.04	0.021	-0.082
CBS (UniProt P35520)	0.031	-0.001	0.004	0.019	-0.08	-0.021	-0.004	-0.016	-0.135	0.02	0.007	0.036	-0.049	0.035	-0.019	0.02	-0.012	0.012	-0.073	-0.03
CDK5RAP3 isoform 4 (UniProt Q96JB5)	0.018	-0.035	0.008	0.015	0.051	0.044	0.077	-0.015	0.109	0.029	-0.056	-0.296 (active)	0	0.021	-0.044	-0.007	0.033	0.055	-0.024	-0.002
CCAR1 (UniProt Q8IX12)	0.03	-0.046	-0.001	-0.017	0.071	0.007	0.006	-0.045	0.027	-0.04	0.079	0.149	0.063	0.008	-0.029	-0.219	0.018	0.046	-0.039	-0.319 (active)
CPD (UniProt O75976)	-0.017	0	-0.01	-0.016	-0.001	-0.017	-0.021	-0.062	0.016	0.011	-0.152	-0.33	-0.017	0.025	0.036	-0.044	-0.024	0.002	0.029	-0.399 (active)
